The values that follow come from PubChem BioAssay (NCI).

Structures are written as SMILES. Several values for one entry are separate records, joined by “and”; a condition that tells them apart may be missing. Equal values may be shown once. The panel holds about 83,000 compounds, 20% with a hit somewhere; the sample as a whole holds those more often.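 Activity criterion: percent growth below 10, measured after cells in 96-well plates were exposed to a single compound concentration for 48 hours.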 Activity calls are given as the source filed them.

The test deals with MDA-MB-468 breast. Kind of test: NCI-60 one-dose screen, 48 h (100 = growth as untreated, 0 = no growth, -100 = all killed). To be noted: 10 µM unless noted. As to the method:
Growth inhibition of the MDA-MB-468 human Breast tumor cell line is measured as a screen for anti-cancer activity. Cells are grown in 96 well plates and exposed to the test compound for 48 hours. Compounds are tested at a single concentration, which is 10^-5 M for most compounds. The reported endpoint is percent growth (GI% or GIPRCNT), where numbers from 0 - 100% represent growth inhibition, and numbers from -100% - 0 represent cell death. For example, a value of 40 represents 60% growth inhibition. A value of 0 means no net growth occurred over the course of the experiment. A value of -40 indicates 40% of cells at the beginning of the experiment died by the end of the experiment. A value of -100 means all cells are dead at the end of the experiment.
NCI-60 Human Tumor Cell Lines Screen was performed using the standard one-dose NCI protocol, which is described in more detail at https://dtp.cancer.gov/discovery_development/nci-60/default.htm.
Compounds with GIPRCNT values below 10 were considered active. Activity score was based on GIPRCNT using the following formula: […]
Score is 0 for GIPRCNT values of 100 or above, 50 for GIPRCNT values of 0, and 100 for GIPRCNT values of -100.
As for `O=C(CC1(O)C(=O)N(Cc2ccccc2)c2ccccc21)c1ccc(C(=O)NCC2CCC3(CC2)OOC2(CCCCC2)OO3)cc1` (stereo not given), the growth was -56.6% (active).

`CC(=O)O[C@H](C[C@H](C(C)C)N(C)C(=O)[C@@H](NC(=O)[C@H]1CCCCN1C)C(C)C)c1nc(C(=O)NC2CCC(C(=O)O)CC2)cs1` (stereo not given in full): the growth is 29.6% (inactive). Turning to `O=C(Nc1ccc(Cl)cc1)Nc1nccs1`, the growth was 16.4% (inactive).

In the case of `O=C1CCCCC1CN1CCCCC1` (stereo not given), the growth is 112% (inactive). With `Nc1nnnc2nc[nH]c12`, the growth was -11.9% (active). For the molecule `CC(=O)N1N=C(c2ccccc2)CC1c1sc(N(CCCl)CCCl)nc1Cl` (stereo not given), the growth is 92.6% (inactive).

Consider `CC(=O)c1ccc(C(=O)NCC2CCC3(CC2)OOC2(CCCCC2)OO3)cc1`, for which the growth was 65.7% (inactive). For `CC(C)N=C([Se])NC(=O)c1ccccc1` the value was -46% (active). Turning to `COc1cc2c(O[C@@H]3OC[C@H](OC(C)=O)[C@H](OC(C)=O)[C@H]3O)c3c(c(-c4ccc5c(c4)OCO5)c2cc1OC)C(=O)OC3`, the growth is 55.4% (inactive). Take `O=C(O)c1cccc(CCl)c1`: the growth is 105% (inactive). Consider `COC(=O)[C@@H](C)C[C@H](Cc1ccccc1)NC(=O)c1csc(CC[C@H](C(C)C)N(C)C(=O)[C@@H](NC(=O)[C@H]2CCCCN2C)C(C)C)n1`, for which the growth was 8.45% (active). For the molecule `CCOC(=O)[C@@H](C)C[C@H](Cc1ccccc1)NC(=O)c1csc([C@@H](C[C@H](C(C)C)N(C)C(=O)[C@@H](NC(=O)[C@H]2C[C@H](O)CCN2C)C(C)C)OC(C)=O)n1`, the growth is 21.8% (inactive).

Take `C[C@]12CCC(=O)C[C@@H]1CC[C@@H]1[C@@H]2CC[C@]2(C)[C@@H](OC(=O)N(CCCl)N=O)CC[C@@H]12`: the growth is -45.8% (active).

For `CNC(=O)Oc1ccc(Cl)cc1SSc1cc(Cl)ccc1OC(=O)NC`, the growth was 85.2% (inactive). As to `N#CC1=C(N)Oc2cc3c(cc2C1c1cccs1)OCO3` (stereo not given), the growth was 6.33% (active).

Consider `CC[C@H](C)[C@H](NC(=O)c1cnccn1)C(=O)N(C)[C@H](C[C@@H](OC(C)=O)c1nc(C(=O)N[C@@H](Cc2ccccc2)C[C@H](C)C(=O)OC)cs1)C(C)C`, for which the growth was 31.5% (inactive). For `CCCCCCCC[N+](C)(CCCCCCCC)CCCCCCCC` the value was -90.1% (active).

As to `O=C1Nc2ccccc2C2c3cccn3-c3ccccc3CN12` (stereo not given), the growth is 30.5% (inactive). To `CC(CC(C#N)(c1ccccc1)c1ccccc1)N1CCOCC1` (stereo not given) belongs 107% (inactive); to `CCn1c2ccccc2c2cc(C(=O)c3ccc(C)c4ccccc34)ccc21`, 25.4% (inactive).

Take `O=[N+]([O-])c1cc([N+](=O)[O-])c(Cl)cc1Cl`: the growth is -73.8% (active).

Turning to `NCCc1cc(O)c(O)cc1O`, the growth was 96.2% (inactive).

As to `O=C(CCCN1CCC2(CC1)C(=O)NCN2c1ccccc1)c1ccc(F)cc1`, the growth is 103% (inactive) and 32.6% (inactive). With `CC1=C(CN)C2=C(C)C3(CC3)[C@@](C)(O)C(=O)C2=C1`, the growth is 73.2% (inactive). On to `O=P(N1CC1)(N1CC1)N1CCc2ccccc21`, for which the growth was 95.2% (inactive).

For `CCOC(=O)c1cncn1C(C)c1ccccc1` (stereo not given), the growth is 97.6% (inactive). For `O=C(O)C1[O][Sb][O]C1C(=O)O` (stereo not given) the value was 95.7% (inactive); for `COC1CC2C=C(C)/C=C/C=C/C(=O)NC(c3ccccc3)C/C=C/CCC(O)CC(=O)C2=C1O` (stereo not given), -50.7% (active); for `Cc1cc(N(CCCl)CCCl)ccc1C=Nc1ccc(-c2csc(Cc3ccccc3)n2)cc1`, 39.3% (inactive). Turning to `CC1(C)CN1P(=O)(N1CC1(C)C)N1CC1(C)C` (stereo not given), the growth is 106% (inactive). `C[C@@]12CC=C3c4nc(Nc5cccc(O)c5)sc4CC[C@]3(C)[C@H]1CC[C@]1(C)C(=O)CC[C@@H]21`: the growth is 32.2% (inactive). As to `COc1cc2cc(C(=O)N3C[C@@H](CCl)c4c3cc(OC(=O)N3CCN(C)[C@@H]5CSSC[C@@H]53)c3ccccc43)[nH]c2c(OC)c1OC`, the growth is -80% (active). To `COc1ccc(/C=C\c2cc(OC)c(OC)c(OC)c2)cc1NS(=O)(=O)c1ccc(Cl)cc1` belongs 42.2% (inactive). Take `CCOP(=O)(OCC)/C(C#N)=C/c1ccc(Br)cc1`: the growth was 101% (inactive).

Regarding `COC(=O)[C@@H](C[C@H](Cc1ccccc1)NC(=O)c1csc([C@@H](C[C@H](C(C)C)N(C)C(=O)[C@@H](NC(=O)[C@H]2CCCCN2C)C(C)C)OC(C)=O)n1)NC(=O)OCc1ccccc1`, the growth was 16.5% [9.5 µM] (inactive). To `COC(=O)[C@@]1(C)CC[C@]2(C)CC[C@]3(C)C4=CC(=O)c5c(cc(O)c(O)c5C)[C@]4(C)CC[C@@]3(C)[C@@H]2C1` belongs 30.1% (inactive); to `COC(=O)CCc1c[nH]c2ccc(N(CCCl)CCCl)cc12`, 8.73% (active); to `CCCCCCCCCCCCCC[P+](CCCCCC)(CCCCCC)CCCCCC`, -88.3% (active).

Take `CN1CCN(C(=O)COc2ccc(/C=C3\CC4C5CC=C6CC(Cl)CCC6(C)C5CCC4(C)C3=O)cc2)CC1` (stereo not given): the growth is 66.6% (inactive).

In the case of `N#CC1C(C#N)C2CCC1C1C2N1c1ccccc1` (stereo not given), the growth is 102% (inactive).
